Experimental findings from the supplement of paper PMC13380429 are described below.

For assay [1], the system named is Vero E6 infected with SARS-CoV-2. Briefly: morphology score (similarity to uninfected cells); higher = more like uninfected cells. The following applies: 24 h.
Assay [2] shares this test system. Briefly: SARS-CoV-2 infection rate relative to infected DMSO; higher = more infection, active = 60 or less. The following applies: 24 h.

In turn, `COC1=C[C@@H]2[C@@H]3Cc4ccc(OC)c(O)c4[C@]2(CCN3C)CC1=O` [sinomenine] (10 µM) yielded a morphology score in assay [1] of 0.141. Further, the SARS-CoV-2 infection rate in assay [2] was 122% (inactive).
Turning to `O=C(O)C1=CCNCC1` [isoguvacine] (10 µM), the morphology score in assay [1] came out at 0.0662. In addition, in assay [2], the SARS-CoV-2 infection rate was 99.5% (inactive).
For `CCCCn1c(=O)c2[nH]c(C34CC5CC(CC3C5)C4)nc2n(CCCO)c1=O` (10 µM) the same measures were -0.0475 and 100% (inactive).
In the case of `Nc1nc2cc(-c3ccc4ncc(C(=O)N5CCOCC5)n4c3)ccc2o1` (10 µM), the morphology score in assay [1] amounted to 0.241. Further, the SARS-CoV-2 infection rate in assay [2] was 92% (inactive).
In the same order, the values of `N=C(N)SCCc1c[nH]cn1` [imetit] (10 µM) are 0.1 and 106% (inactive).
